# Test results taken from the supplement of paper PMC4022240.
# ± gives the standard deviation.
# T1: HaloTag-ATRX ADD domain (163-292)
# T1 chain: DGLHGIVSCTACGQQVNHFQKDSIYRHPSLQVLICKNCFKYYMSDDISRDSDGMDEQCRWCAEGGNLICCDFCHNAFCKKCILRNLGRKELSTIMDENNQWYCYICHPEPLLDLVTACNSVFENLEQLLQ
# How the values were obtained:
# Test in all cases: peptide microarray binding signal (635 nm), min-max normalized on array (fraction of array maximum); higher = stronger binding
# Conditions in all cases: peptide region: H3 11-23
# [1] = target: T1, HaloTag-ATRX ADD domain (163-292)
# How it was run: (§1)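 An Axon GenePix 4000B scanned the arrays at 635 nm for signal and at 532 nm to catch misprints. Those arrays held histone 13-mer peptide–cellulose conjugates printed in triplicate on nitrocellulose with a Cy3 tracer, blocked overnight at 4°C and probed for 1 h at 4°C with biotin-labelled HaloTag reader fusions (10 nM to 1 μM) plus streptavidin-Alexa Fluor 647 or with rabbit histone antibodies (1:10,000 to 1:2,000) plus anti-rabbit Alexa 647. Each binding signal is a triplicate-spot mean intensity, scaled min-max within its library.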
# [2] = target: HaloTag-ING2 PHD (mouse Ing2 200-280)
# How it was run: as §1
# [3] = target: anti-H3K4me3 antibody ab8580
# How it was run: as §1
# [4] = target: anti-H3K9me3 antibody ab8898
# How it was run: as §1
# [5] = peptide modifications: H3K14me2 H3K18me3, binder concentration: 1:2,000 dilution
# [6] = peptide modifications: H3K14me2 H3K18me3, binder concentration: 1:10,000 dilution
# [7] = peptide modifications: H3K14me1 H3K18me2, binder concentration: 1:2,000 dilution
# [8] = peptide modifications: H3K14me1 H3K18me2, binder concentration: 1:10,000 dilution
# [9] = peptide modifications: H3K14me2 H3R17me1, binder concentration: 1:2,000 dilution
# [10] = peptide modifications: H3K14me2 H3R17me1, binder concentration: 1:10,000 dilution
# [11] = peptide modifications: H3K14me2 H3K18me2, binder concentration: 1:2,000 dilution
# [12] = peptide modifications: H3K14me2 H3K18me2, binder concentration: 1:10,000 dilution
# [13] = peptide modifications: H3K14me3 H3K18me1, binder concentration: 1:2,000 dilution
# [14] = peptide modifications: H3K14me3 H3K18me1, binder concentration: 1:10,000 dilution
binder,measurement,setting,value
TGGKAPRKQLATK [H3 11-23 T G G Kme2 A P R Kme3 Q L A T K],peptide microarray binding signal,"[1]; peptide modifications: H3K14me2 H3K18me3, binder concentration: 50 nM",0.00646 ± 0.00024
same,peptide microarray binding signal,"[1]; peptide modifications: H3K14me2 H3K18me3, binder concentration: 500 nM",0.009572 ± 8e-05
same,peptide microarray binding signal,"[2]; peptide modifications: H3K14me2 H3K18me3, binder concentration: 10 nM",0.00859 ± 0.00099
same,peptide microarray binding signal,"[2]; peptide modifications: H3K14me2 H3K18me3, binder concentration: 100 nM",0.0188 ± 0.0022
same,peptide microarray binding signal,[3]; [5],0.54 ± 0.11
same,peptide microarray binding signal,[3]; [6],0.4 ± 0.12
same,peptide microarray binding signal,[4]; [5],0.0567 ± 0.005
same,peptide microarray binding signal,[4]; [6],0.0291 ± 0.002
TGGKAPRKQLATK [H3 11-23 T G G Kme A P R Kme2 Q L A T K],peptide microarray binding signal,"[1]; peptide modifications: H3K14me1 H3K18me2, binder concentration: 50 nM",0.009 ± 0.00035
same,peptide microarray binding signal,"[1]; peptide modifications: H3K14me1 H3K18me2, binder concentration: 500 nM",0.018 ± 0.00081
same,peptide microarray binding signal,"[2]; peptide modifications: H3K14me1 H3K18me2, binder concentration: 10 nM",0.00913 ± 0.00044
same,peptide microarray binding signal,"[2]; peptide modifications: H3K14me1 H3K18me2, binder concentration: 100 nM",0.0241 ± 0.008
same,peptide microarray binding signal,[3]; [7],0.0068 ± 0.0002
same,peptide microarray binding signal,[3]; [8],0.00588 ± 0.00018
same,peptide microarray binding signal,[4]; [7],0.00371 ± 0.00042
same,peptide microarray binding signal,[4]; [8],0.00271 ± 4.1e-05
TGGKAPRKQLATK [H3 11-23 T G G Kme2 A P Rme K Q L A T K],peptide microarray binding signal,"[1]; peptide modifications: H3K14me2 H3R17me1, binder concentration: 50 nM",0.00417 ± 0.00015
same,peptide microarray binding signal,"[1]; peptide modifications: H3K14me2 H3R17me1, binder concentration: 500 nM",0.0101 ± 0.00014
same,peptide microarray binding signal,"[2]; peptide modifications: H3K14me2 H3R17me1, binder concentration: 10 nM",0.00483 ± 0.00017
same,peptide microarray binding signal,"[2]; peptide modifications: H3K14me2 H3R17me1, binder concentration: 100 nM",0.00843 ± 0.0018
same,peptide microarray binding signal,[3]; [9],0.00376 ± 0.0005
same,peptide microarray binding signal,[3]; [10],0.00211 ± 8.9e-05
same,peptide microarray binding signal,[4]; [9],0.00378 ± 0.00014
same,peptide microarray binding signal,[4]; [10],0.00288 ± 8.6e-05
TGGKAPRKQLATK [H3 11-23 T G G Kme2 A P R Kme2 Q L A T K],peptide microarray binding signal,"[1]; peptide modifications: H3K14me2 H3K18me2, binder concentration: 50 nM",0.00868 ± 0.00041
same,peptide microarray binding signal,"[1]; peptide modifications: H3K14me2 H3K18me2, binder concentration: 500 nM",0.0137 ± 0.0018
same,peptide microarray binding signal,"[2]; peptide modifications: H3K14me2 H3K18me2, binder concentration: 10 nM",0.00555 ± 0.00016
same,peptide microarray binding signal,"[2]; peptide modifications: H3K14me2 H3K18me2, binder concentration: 100 nM",0.0111 ± 0.00051
same,peptide microarray binding signal,[3]; [11],0.0136 ± 0.0033
same,peptide microarray binding signal,[3]; [12],0.0097 ± 0.0018
same,peptide microarray binding signal,[4]; [11],0.00616 ± 0.00078
same,peptide microarray binding signal,[4]; [12],0.00536 ± 0.00032
TGGKAPRKQLATK [H3 11-23 T G G Kme3 A P R Kme Q L A T K],peptide microarray binding signal,"[1]; peptide modifications: H3K14me3 H3K18me1, binder concentration: 50 nM",0.00624 ± 0.00027
same,peptide microarray binding signal,"[1]; peptide modifications: H3K14me3 H3K18me1, binder concentration: 500 nM",0.0127 ± 0.00063
same,peptide microarray binding signal,"[2]; peptide modifications: H3K14me3 H3K18me1, binder concentration: 10 nM",0.0189 ± 0.00082
same,peptide microarray binding signal,"[2]; peptide modifications: H3K14me3 H3K18me1, binder concentration: 100 nM",0.0235 ± 0.0053
same,peptide microarray binding signal,[3]; [13],0.0496 ± 0.0091
same,peptide microarray binding signal,[3]; [14],0.0252 ± 0.0028
same,peptide microarray binding signal,[4]; [13],0.0621 ± 0.0077
same,peptide microarray binding signal,[4]; [14],0.0203 ± 0.0028
